# Data as given in PubChem BioAssay.
# Calls of active or inactive are those of the source. Cut-off read from the data, not from the text of the source, unless noted: active = inhibition above about 80%; inactive = the rest.
# What was measured:
# [1] = growth inhibition, single agent or in combination, cell-based, chromothripsis tumors, cisplatin or BGB combos (AID 1671449); conditions: LFS_MB_P medulloblastoma cells;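 note: cells exposed for 96 hours; 0% = vehicle DMSO and 100% = killing by high DMSO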
# [2] = growth inhibition, single agent and combos, cell-based, chromothripsis tumors, cisplatin or BGB combos (AID 1671450); conditions: HDN33 neuroblastoma cells, stronger effect = higher value;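 note: cells exposed to compound for four days; 0% = vehicle DMSO and 100% = cell killing by high DMSO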
# [3] = growth inhibition, single agents and combos, ICB984, cell-based, cisplatin or BGB combos, synergistic combos for chromothripsis tumors (AID 1671451; call rule not given here;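 note: cells exposed for 96 hours before readout; 0% = vehicle DMSO and 100% = killing by high DMSO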); conditions: ICB984 medulloblastoma cells, drug combinations, stronger effect = higher value
# [4] = growth inhibition, single agents and combos, LFS_MB_1R, cell-based, cisplatin or BGB combos, synergistic combos for chromothripsis tumors (AID 1671452); conditions: LFS_MB_1R medulloblastoma cells, stronger effect = higher value;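 note: cells exposed for 96 hours before readout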
# [5] = growth inhibition, single agents and combos, HTB85, cell-based, BGB or cisplatin IC20 combos, synergistic combos for chromothripsis tumors (AID 1671453); conditions: HTB85 osteosarcoma cells, drug combinations, stronger effect = higher value;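 note: cells exposed for 96 hours before readout; 0% = vehicle DMSO and 100% = high DMSO killing control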
# [6] = growth inhibition, single agents and combos, CRL2098, cell-based, BGB or cisplatin IC20 combos, synergistic combos for chromothripsis tumors (AID 1671454); conditions: CRL2098 osteosarcoma cells, drug combinations, stronger effect = higher value;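 note: cells exposed for 96 h before readout; 0% = vehicle DMSO and 100% = killing by high DMSO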
# [7] = growth inhibition, single agents and combos, HD-MB03, cell-based, BGB or cisplatin IC20 combos, synergistic combos for chromothripsis tumors (AID 1671455; in the data active = inhibition above about 83%;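 note: 0% = vehicle DMSO and 100% = high DMSO as cytotoxic control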); conditions: HD-MB03 medulloblastoma cells, stronger effect = higher value
# [8] = growth inhibition, single agents and combos, UWB1.289, cell-based, BGB or cisplatin combos, synergistic combos for chromothripsis tumors (AID 1671456); conditions: UWB1.289 ovarian carcinoma cells, stronger effect = higher value;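 note: cells exposed to compound for four days; 0% = vehicle DMSO and 100% = killing by high DMSO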
# [9] = growth inhibition, single agents and combos, LFS_MB_2R, cell-based, cisplatin combos, synergistic combos for chromothripsis tumors (AID 1671457); conditions: LFS_MB_2R medulloblastoma cells, stronger effect = higher value;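 note: cells exposed to compound for four days before readout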
# [10] = growth inhibition, MDA-MB-436, cell-based, BGB or cisplatin combos, synergistic combos for chromothripsis tumors (AID 1671458; call rule not given here;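 note: cells exposed for 96 hours; 0% = vehicle DMSO and 100% = killing by high DMSO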); conditions: MDA-MB-436 breast carcinoma growth inhibition, drug combinations, stronger effect = higher value
# [11] = UWB1.289_BRCA1 ovarian cancer growth, cell-based, BGB or cisplatin combinations (AID 1671459); conditions: UWB1.289 BRCA1 ovarian carcinoma, drug combinations, stronger effect = higher value
# [12] = drug combination toxicity in non-malignant astrocytes – cell-based, BGB or cisplatin IC20 combos, cytotoxicity control for chromothriptic childhood tumor combination screen (AID 1671460); conditions: Human astrocytes, viability inhibition, drug combinations, at 0.5 µM, stronger effect = higher value;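 note: cells exposed to compounds for 96 hours before viability readout; 0% = vehicle and 100% = killing control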
# [13] = BT084 cell growth, single and combined drugs, ICGC_MB145, cisplatin and BGB IC40 combos (AID 1671461); conditions: BT084 medulloblastoma cells, drug combinations, stronger effect = higher value;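 note: cells exposed to drugs for 96 hours; 0% = vehicle DMSO and 100% = high DMSO full killing control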
# [14] = RCMB18 cell growth, single agent and combined, cisplatin and BGB IC40 combos (AID 1671462); conditions: RCMB18 medulloblastoma cells, stronger effect = higher value;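 note: cells exposed to compound for four days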
# [15] = CRL1545 cell growth, single agent and combined, cisplatin and BGB IC20 combos (AID 1671464); conditions: CRL1545 osteosarcoma cells, stronger effect = higher value;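 note: cells exposed to compound for 96 hours before readout; 0% = vehicle DMSO and 100% = high DMSO killing control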
# [16] = measured here: combination with BGB IC40, at 0.05 µM
# [17] = measured here: with BGB IC20 combination, at 0.5 µM
# [18] = measured here: with cisplatin IC20 combination, at 0.5 µM
# [19] = measured here: combination with cisplatin, at 0.5 µM
# [20] = measured here: combination with cisplatin, at 5 µM
smiles,measurement,setting,value
CO[C@H]1/C=C/O[C@@]2(C)Oc3c(C)c(O)c4c(O)c(c5c(c4c3C2=O)=NC2(CCN(CC(C)C)CC2)N=5)NC(=O)/C(C)=C\C=C\[C@H](C)[C@H](O)[C@@H](C)[C@@H](O)[C@@H](C)[C@H](OC(C)=O)[C@@H]1C,inhibition,"[1]; at 0.5 µM, stronger effect = higher value",6.6% (inactive)
same,inhibition,"[1]; measured here: combination with BGB IC20, at 0.005 µM",-30.2%
same,inhibition,"[1]; measured here: combination with BGB IC40, at 0.005 µM",-46.5%
same,inhibition,[1]; [16],-18.6%
same,inhibition,"[1]; measured here: combination with cisplatin, at 0.5 µM, stronger effect = higher value",63%
same,inhibition,"[1]; measured here: combination with cisplatin, at 5 µM, stronger effect = higher value",-0.387%
same,inhibition,"[2]; BGB combo, at 5 µM",-22.5%
same,inhibition,[2]; at 0.5 µM,1.4% (inactive)
same,inhibition,"[2]; cisplatin combo, at 5 µM",-9.76%
same,inhibition,[2]; [17],-13.2%
same,inhibition,[2]; [18],8.47%
same,inhibition,"[2]; single agent, at 5 µM",11%
same,inhibition,"[3]; BGB IC20 combo, at 0.005 µM",3.39%
same,inhibition,"[3]; BGB IC40 combo, at 0.005 µM",6.3%
same,inhibition,"[3]; BGB IC40 combo, at 0.05 µM",12%
same,inhibition,[3]; at 0.5 µM,-8.24% (inactive)
same,inhibition,"[3]; cisplatin combo, at 0.05 µM",7.56%
same,inhibition,"[3]; cisplatin combo, at 0.5 µM",-8.29%
same,inhibition,"[3]; cisplatin combo, at 5 µM",0.667%
same,inhibition,"[3]; measured here: 5 uM single agent, at 5 µM",-5.87%
same,inhibition,[4]; at 0.5 µM,-1.23% (inactive)
same,inhibition,[4]; [16],-1.35%
same,inhibition,[4]; [19],1.03%
same,inhibition,[4]; [20],-6.05%
same,inhibition,[5]; at 0.5 µM,5.7% (inactive)
same,inhibition,"[5]; measured here: with BGB IC20, at 0.5 µM",19%
same,inhibition,"[5]; measured here: with BGB IC20, at 5 µM",26.5%
same,inhibition,"[5]; measured here: with cisplatin IC20, at 0.5 µM",-4.7%
same,inhibition,"[5]; measured here: with cisplatin IC20, at 5 µM",9.84%
same,inhibition,"[5]; single agent, at 5 µM",14.9%
same,inhibition,[6]; at 0.5 µM,1.32% (inactive)
same,inhibition,"[6]; measured here: combination with BGB at IC20, at 0.5 µM",-21.2%
same,inhibition,"[6]; measured here: combination with cisplatin at IC20, at 0.5 µM",29.4%
same,inhibition,[7]; at 0.5 µM,5.15% (inactive)
same,inhibition,"[7]; measured here: combo with BGB at IC20, at 0.5 µM",7.14%
same,inhibition,"[7]; measured here: combo with cisplatin at IC20, at 0.5 µM",3.29%
same,inhibition,[8]; at 0.5 µM,1.18% (inactive)
same,inhibition,"[8]; measured here: inhibition with BGB combination, at 0.05 µM",4.24%
same,inhibition,"[8]; measured here: inhibition with cisplatin combination, at 0.05 µM",-0.452%
same,inhibition,[9]; at 0.5 µM,1.7% (inactive)
same,inhibition,[9]; [19],13.1%
same,inhibition,[9]; [20],18.7%
same,inhibition,[10]; at 0.5 µM,0.36% (inactive)
same,inhibition,"[10]; measured here: BGB combination, at 0.5 µM",1.73%
same,inhibition,"[10]; measured here: BGB combination, at 5 µM",-12.5%
same,inhibition,"[10]; measured here: cisplatin combination, at 0.5 µM",-2.44%
same,inhibition,"[10]; measured here: cisplatin combination, at 5 µM",-1.97%
same,inhibition,"[11]; BGB combination, concentration series, at 5 µM",-1.95%
same,inhibition,[11]; at 0.5 µM,1.5% (inactive)
same,inhibition,"[11]; cisplatin combination, concentration series, at 5 µM",4.45%
same,inhibition,[12],-10.5% (inactive)
same,inhibition,[12]; measured here: combo with BGB IC20,-5.38%
same,inhibition,[12]; measured here: combo with cisplatin IC20,-10.5%
same,inhibition,[13]; at 0.5 µM,0.406% (inactive)
same,inhibition,"[13]; cisplatin combination, at 0.5 µM",-4.06%
same,inhibition,"[13]; cisplatin combination, at 5 µM",-22.6%
same,inhibition,"[13]; measured here: BGB IC40 combination 0.05 uM, at 0.05 µM",-14.2%
same,inhibition,"[13]; single agent, at 5 µM",14.2%
same,inhibition,[14]; at 0.5 µM,-2.39% (inactive)
same,inhibition,"[14]; cisplatin combo, at 5 µM",17.1%
same,inhibition,"[14]; measured here: BGB IC40 combination, at 0.05 µM",-17.4%
same,inhibition,[14]; [19],-9.55%
same,inhibition,"[14]; single agent, at 5 µM",16.6%
same,inhibition,[15]; at 0.5 µM,7.88% (inactive)
same,inhibition,[15]; [17],-2.39%
same,inhibition,[15]; [18],11.6%
same,inhibition,"[15]; single agent, at 0.05 µM",4.52%
same,inhibition,"[15]; single agent, at 5 µM",-19.7%
